Rows were chosen to be rich in hits. Some 1.6% of all compounds tested hit in one or more screens of this group.
KCNQ2 block – blocks the rat KCNQ2 potassium channel | CHO-K1 KCNQ2, FluxOR thallium flux, 20 min; hits give low values | O88943 | AID 2156 | B-score at 10 µM | hit rate 1.1% among 310,000;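 active means fluorescence ratio B-score at most minus 3 library SDs, with starting brightness B-score within 2 library SDs, cut at about -5.5 in these data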
Target sequence (O88943 whole entry, looked up): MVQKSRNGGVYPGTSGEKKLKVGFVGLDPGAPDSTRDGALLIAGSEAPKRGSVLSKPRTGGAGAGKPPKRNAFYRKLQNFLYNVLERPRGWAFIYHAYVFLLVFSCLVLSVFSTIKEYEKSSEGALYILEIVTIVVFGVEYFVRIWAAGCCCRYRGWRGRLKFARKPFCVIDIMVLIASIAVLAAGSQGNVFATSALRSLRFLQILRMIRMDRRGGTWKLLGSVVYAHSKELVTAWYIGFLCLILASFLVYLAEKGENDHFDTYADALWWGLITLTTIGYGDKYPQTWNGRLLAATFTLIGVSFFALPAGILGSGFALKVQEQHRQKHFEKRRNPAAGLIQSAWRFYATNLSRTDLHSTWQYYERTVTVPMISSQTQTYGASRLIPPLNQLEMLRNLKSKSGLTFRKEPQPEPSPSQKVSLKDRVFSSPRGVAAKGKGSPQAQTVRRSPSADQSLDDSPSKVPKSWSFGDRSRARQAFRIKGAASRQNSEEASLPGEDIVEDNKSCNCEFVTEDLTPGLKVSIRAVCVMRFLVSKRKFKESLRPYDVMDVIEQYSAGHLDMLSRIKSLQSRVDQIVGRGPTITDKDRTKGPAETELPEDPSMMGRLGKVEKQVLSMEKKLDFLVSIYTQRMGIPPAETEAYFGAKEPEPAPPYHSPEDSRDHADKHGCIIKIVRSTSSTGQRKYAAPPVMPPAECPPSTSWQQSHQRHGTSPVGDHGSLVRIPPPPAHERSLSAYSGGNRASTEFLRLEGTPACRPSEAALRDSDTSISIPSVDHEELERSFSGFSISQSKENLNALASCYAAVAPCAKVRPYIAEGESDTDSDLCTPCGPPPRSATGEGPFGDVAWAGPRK
KCNQ2 enhance – KCNQ2 (rat) channel potentiation. O88943. CHO-K1 KCNQ2, FluxOR thallium flux fluorescence; hits give high values. B-score at 10 µM. hit rate 0.54% among 310,000. AID 2239;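 active means fluorescence ratio B-score at least 3 SD of library B-scores, with initial fluorescence B-score within 3 of them, cut at about 5.3 in these data; same plate scores as AID 2156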;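 further: B-score of peak minus minimum over baseline fluorescence ratio after K+ and Tl+ stimulus; positive B-score means potentiation of KCNQ2 with more thallium influx and brighter signal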
An asterisk follows results filed as active; i = inactive; x = not tested or not shown.

SMILES | KCNQ2 block | KCNQ2 enhance
COc1ccccc1OCC(=O)N/N=C1\CCCCc2ccccc21 | -7.1* | -7.1
COC(=O)c1cc(C(=O)Nc2nc3ccccc3[nH]2)cc([N+](=O)[O-])c1 | i | 0.1
CN1CCN(/N=C/c2ccc(-c3ccccc3)cc2)CC1 | i | x
CCOc1ccccc1OCC(=O)NCc1ccco1 | i | x
COc1ccc2[nH]c(N=Nc3ccccc3C)c(O)c2c1 | i | x
CCCN(CCC)CC(O)Cn1cc(/C=C/C(=O)c2ccccc2)c2ccccc21 (configuration not stated) | -6.3* | -6.3
CCOc1ccccc1NC(=S)Nc1ccc(S(N)(=O)=O)cc1 | i | 0.05
CC(C)(C)NS(=O)(=O)c1ccc(NC(=S)NC(=O)C2CC2)cc1 | i | x
CC(=O)Nc1cccc(/C(C)=N\NC(=O)c2ccc(Cn3nc([N+](=O)[O-])c(Cl)c3C)o2)c1 | i | 1.1
COC(=O)c1cccc(COC(=O)c2ccc(N(C)C)cc2)c1 | -6.5* | -6.5
Cc1ccc(/C=N/N2C(=S)SC(C)(C)C2N(O)C(=O)Nc2ccc([N+](=O)[O-])cc2)cc1 (configuration not stated) | i | x
CN(C[C@H](Cc1ccccc1)N(C[C@@H](CC1CCCCC1)N(CCc1ccccc1)N=O)N=O)N=O | i | x
CCOc1ccccc1C(=O)Nn1c(C2CCC2)nc2ccccc2c1=O | -6.8* | -6.8
CCCCc1cc(=O)oc2cc(C)cc(OC(C)C(=O)NC(Cc3c[nH]c4ccc(O)cc34)C(=O)O)c12 (configuration not stated) | i | x
COc1ccc(OC)c(CCNC(=O)C2CCN(c3ncnc4c3nc3n4CCCCC3)CC2)c1 | i | 0.01
CCn1ncc([N+](=O)[O-])c1C(=O)Nc1nc2cccc(C)c2s1 | i | 0.05
COC(=O)C1CN(C(=O)COc2ccc(Cl)cc2C)c2ccccc2O1 (configuration not stated) | -7* | -7
Cn1cnnc1SCCC(=O)Nc1ccc(Cl)cc1 | i | 0.87
CCN(CC(=O)N1CCCC1)S(=O)(=O)c1cc(C)ccc1OC | i | x
CC(=O)Nc1ccc(Nc2c([N+](=O)[O-])c(=O)n(-c3ccccc3)c3ccccc23)cc1 | i | 0.29
COC1CCN(Cc2c(C(=O)N3CCN(C4CCCCC4)CC3)nc3ccccn23)CC1 | i | 0.05
CCCNS(=O)(=O)c1cccc(C(=O)NNC(=O)c2cc(C)oc2C)c1 | i | x
O=C(c1ccccc1)N1CCc2ccccc21 | i | x
CC(C)(C)NC(=S)NC(=O)C12CCC3CC(CC(C3)C1)C2 | -5.7* | -5.7
O=S(=O)(Nn1cnnc1)c1ccc(F)cc1 | i | 0.71
SMILES | KCNQ2 block | KCNQ2 enhance
COc1ccc(CCNC(=O)C2Cc3ccccc3C(=O)O2)cc1 (configuration not stated) | i | x
COc1ccc(CNC(=O)C2CCCN(c3nccc(C)n3)C2)cc1 (configuration not stated) | i | 0.02
COc1ccc(-c2csc(NC(CO)c3nc4ccccc4n3CCCO)n2)cc1 (configuration not stated) | i | 0.99
COc1ccc2nc(N=Nc3c(O)ccc4ccccc34)sc2c1 | i | 8.2*
Cc1c(C(=O)N2CCc3ccccc3C2)oc2ccc(S(=O)(=O)N3CC(C)CC(C)C3)cc12 (configuration not stated) | i | x
COc1ccc(C=Nc2ccc3[nH]ncc3c2)c(O)c1 | i | x
CCOc1ccc(/C=N/NC(=O)c2cc3ccccc3cc2OC)cc1 | i | 1.1
COc1ccccc1C(=O)NCCOc1ccc(C(C)(C)C)cc1 | -5.8* | -5.8
Cc1oc(-c2ccccc2)nc1Cn1cccc1C1=NC(c2ccccc2)CO1 (configuration not stated) | -6* | -6
CC(C)(C)c1cc(CP(=O)(c2ccccc2)c2ccccc2)cc(C(C)(C)C)c1O | -5.7* | -5.7
Cc1sc2nc(-c3ccncc3)[nH]c(=O)c2c1-c1ccccc1 | i | 0.02
COc1ccc2c(c1)C(C)(CCN)C(=O)N2C (configuration not stated) | i | x
COc1cc2c(cc1OC)N1C(=O)CC(OCC(=O)O)C3C4CC5(CCN5C(=O)C4=O)C2C31 (configuration not stated) | i | x
COc1ccc(N(CC(=O)N2CCc3ccccc3C2)S(C)(=O)=O)cc1Cl | i | x
c1ccc(CCn2c3ccccc3c3nnc(SCc4ccc5nonc5c4)nc32)cc1 | -6.2* | -6.2
CC(NC(=O)N(Cc1ccccc1)Cc1ccc2c(c1)OCO2)(C(F)(F)F)C(F)(F)F | i | x
CCOC(=O)c1ccc(NC(c2ccc(N(C)C)cc2)P(=O)(OC(C)C)OC(C)C)cc1 (configuration not stated) | -6.5* | -6.5
CC(C)CCNC(=S)Nc1ccc([N+](=O)[O-])cc1 | i | 14*
COc1ccc(NC(=O)C2CCN(S(=O)(=O)c3ccc(Br)s3)CC2)cc1OC | i | 0.51
O=C(Cn1cc(S(=O)(=O)N2CCCC2)c(S(=O)(=O)N2CCCC2)c1)NCc1ccco1 | i | 0.75

Source: PubChem
